# An excerpt weighted towards active compounds, which were near 2% of everything screened.
# PrPC surface inh = inhibitors of human cell surface prion protein PrPC; TR-FRET read-out; inhibition, % at 13.8 µM; 370,000 tested, 0.43% active; AID 720596; in the data active = inhibition above about 24%
# Y pestis TopoI = inhibitors of Yersinia pestis topoisomerase I. AID 504884. 360,000 tested, 0.064% active. activity, % at 10 µM. Y. pestis Topo-I cleavage product accumulation, plate reader; in the data active = activity above about 50%, passing the limit was not always enough
# CCHF vOTU inh = blocks the CCHF virus ovarian tumor domain protease. CCHFV vOTU protease, Pep-AMC fluorescence. 370,000 tested, 0.55% active. inhibition, % at 11.5 µM; in the data active = inhibition above about 30%
# BJeLR viability = kills HRASV12-expressing BJeLR cells; AID 1554; inhibition, % (concentration not given with the values); BJeLR (HRASV12) viability, CellTiter-Glo ATP luminescence, 48 h; 300,000 tested, 0.17% active; in the data active = inhibition above about 50%
# PfHsp40 rescue = rescue of PfHsp40-mediated yeast toxicity; S. cerevisiae expressing PfHsp40, growth rescue, ATP luminescence; growth rescue, % at 12.5 µM; 340,000 tested, 0.68% active; in the data active = growth rescue above about 28%, passing the limit was not always enough;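 note: yeast W303a lacking pdr1 and pdr3 grown in galactose medium; growth measured after three days at 30 °C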
# PrP 5UTR inh = inhibition of PrP 5' UTR reporter expression; inhibition, % (no concentration beside the values); cell-based PrP 5' UTR mRNA reporter, plate reader; 340,000 tested, 0.35% active; in the data active = inhibition above about 52%
# Numbers stand for hits; n = inactive; u = inconclusive; x = not tested or not shown.
SMILES,PrPC surface inh,Y pestis TopoI,CCHF vOTU inh,BJeLR viability,PfHsp40 rescue,PrP 5UTR inh
Clc1cc(Cl)cc(CNC2CCC23CCCCC3)c1 (stereo not drawn),n,x,x,x,x,x
COC(=O)c1cc2c(c3c4cc(F)ccc4n(S(=O)(=O)c4ccccc4)c13)C(=O)N(C)C2,n,x,n,x,x,x
COc1ccc(Cn2cc(CN3[C@H](C)COc4cc(Br)ccc4S3(=O)=O)nn2)cc1,n,x,n,x,x,x
O=C(CSc1ccc(-c2ccccn2)nn1)c1ccccc1,n,n,n,n,401,n
Cc1nc(N2CCN(C(=O)c3ccco3)CC2)c2c3c(sc2n1)CC(C)CC3 (stereo not drawn),n,n,n,n,192,n
COc1ccc(Nc2nnc(C)c3ccccc23)cc1C(N)=O,n,n,n,n,n,n
Cc1ccc(OCC(=O)N/N=C\c2c(C)[nH]n(-c3ccccc3)c2=O)c([N+](=O)[O-])c1,n,n,n,n,155,n
c1c[nH]c(CN2CCN(Cc3ncc[nH]3)CC2)n1,n,n,n,x,384,n
CN(C)c1ccc(NC(=O)C2C3C=CC(C3)C2C(=O)O)cc1 (stereo not drawn),n,n,78.4,n,n,n
O=C(NNC(=O)c1ccccc1OCc1ccc(F)cc1)c1ccccc1O,n,n,n,n,43,n
C[C@@]12CCC3[C@@](CCC4[C@@]3(C)CCC[C@@]4(C)C(=O)NCc3ccccc3)(CC1=O)C2 (stereo partly drawn),n,n,n,x,345.6,n
O=C(O)/C(=C\c1ccc(F)cc1)c1ccc(-c2ccccc2)cc1,n,n,n,n,512.0,n
Cc1cc(/C=N/n2c(COc3ccccc3C)nc3ccccc3c2=O)c(O)c([N+](=O)[O-])c1,n,n,n,n,57,n
Cc1ccc(C)c(NC(=O)CSc2sc3c(O)cc(=O)[nH]c3c2C#N)c1,n,n,n,n,n,n
COCCN1CCCc2nc(-c3ccc(Br)cc3)ccc21,n,x,n,x,x,x
C[C@]12C(=O)N(c3ccccc3)C(=O)N1[C@H]1c3ccccc3OC[C@@H]1[C@H]2c1ccccc1,n,n,n,x,98,n
CC1(C)CC(=O)N(CC(=O)N2CCN(Cc3ccc4c(c3)OCO4)CC2)c2ccccc2S1(=O)=O,n,x,n,x,x,x
Oc1ccc(Cl)cc1/C=C/c1ccc2cccc(O)c2n1,n,n,n,n,160,n
COc1ccc(S(=O)(=O)N(CCc2ccccc2)CC(N)=O)cc1,n,n,n,n,104,n
COc1cccc(/C=N/Nc2ncnc(Cl)c2N)c1O,n,n,n,56.4,n,n
O=C(N/N=C/c1ccccc1Cl)c1[nH]c2ccc(Br)cc2c1-c1ccccc1,n,n,n,60,n,n
CCCCCCSc1ccc(-c2nc3cnccn3c2NCCCC)cc1,n,n,n,x,36.6,n
Cc1c(CN(C)C)c2c(n1C)C(=O)c1ccc(Br)cc1-2,n,n,n,n,n,n
CC[C@@]1(c2cccc(Cl)c2)C(=O)N(C(=O)OC(C)C)N1C(=O)OC(C)C,n,x,n,x,x,x
Cc1nc(-n2[nH]c3c(c2=O)CCCC3)[nH]c(=O)c1Cc1ccccc1,n,n,n,n,52,n
SMILES,PrPC surface inh,Y pestis TopoI,CCHF vOTU inh,BJeLR viability,PfHsp40 rescue,PrP 5UTR inh
O=C(N/N=C/c1cc(Br)ccc1O)c1ccccc1Cl,n,n,n,n,466,n
COc1ccc(/C=C/C(=O)c2cc(F)ccc2OC(=O)c2ccccc2C)cc1OC,n,n,n,77,n,n
COc1cc(C2NC(=O)NC(c3ccccc3)=C2C(C)=O)ccc1OCC#N (stereo not drawn),n,n,n,n,n,n
CCCCNC(=O)C1CCCN1C(=O)Nc1cccc(C)c1 (stereo not drawn),n,x,n,x,x,x
COc1ccc(S(=O)(=O)NCc2cc(=O)n(C)c(=O)n2C)cc1C,n,n,n,n,41,n
COc1ccc(CNS(=O)(=O)CC2NCc3cc(OC)ccc32)cc1 (stereo not drawn),n,x,n,x,x,x
OCc1ccccc1CNCc1ccccc1,n,n,n,n,n,n
Cc1cc(C)nc(SCc2cc(=O)c(OC(=O)c3ccc(S(=O)(=O)N4CCCC4)cc3)co2)n1,n,n,n,n,130,n
O=C(Nc1ccc(Cl)cc1)NC1CCCCC1Cc1ccco1 (stereo not drawn),n,n,n,n,226,n
CC[C@@]1(C(=O)OC)N[C@H](CN(C)C(=O)Nc2ccc(C)cc2)[C@@H]2C(=O)N(Cc3ccccc3)C(=O)[C@@H]21,n,n,n,x,n,n
Cc1cc(F)ccc1S(=O)(=O)Nc1nc2ccccc2nc1Cl,n,n,n,n,n,n
O=C(N1CCc2ccccc2C1)n1cc(C(O)(c2ccccc2)c2ccccc2)nn1,n,x,x,x,x,x
CC(C)n1c(NCCO)nc2ccccc21,n,n,n,n,u,n
CCOC(=O)c1ccc(NC(=S)N(Cc2cccnc2)Cc2ccco2)cc1,n,n,n,n,389,n
CSc1cccc(NC(=S)NN/C(=N/S(=O)(=O)c2ccccc2)N2CCCC2)c1,n,x,n,x,x,x
O=C1NC(=O)C(=Cc2ccccc2[N+](=O)[O-])S1,n,62.0,n,x,n,n
O=C1c2ccccc2CCCC12N=NCC2c1cccc2ccccc12 (stereo not drawn),n,n,n,n,109,n
COc1cccc(/C=N/Nc2ncnc3scc(-c4ccccc4)c23)c1O,n,66.7,n,70.1,421.9,n
COc1ccccc1-c1cccc2c3c([nH]c12)[C@@H]1C[C@H]2[C@@H](CN1CC3)[C@H](C)ON2C,n,x,n,x,x,x
COC(=O)[C@]12C[C@H](CC(=O)N3CCN(C(=O)C4CC4)CC3)C(=O)N(Cc3ccccc3)C1=C[C@H](C1CCCC1)O[C@@H]2C,n,x,n,x,x,x
CC1(C)CC(=O)C=C(c2ccc(COC(=O)c3ccc(Br)cc3)cc2)C1=O,n,x,n,x,x,x
CCNC(=O)C1(C)CCCN1Cc1ccccc1Cl (stereo not drawn),n,n,n,x,x,x
CCCCOc1ccc(/C=C(\C(=O)O)c2ccc(S(=O)(=O)N3CCCC3)s2)cc1,n,n,n,x,n,n
CCCCN1CC(COCc2ccccc2)Oc2cccc(Oc3ccc(SC)c(C)c3)c2S1(=O)=O (stereo not drawn),n,x,n,x,x,x
Cc1ccccc1C(=O)n1ccc2ccc(-c3ccc4ccn(Cc5ccc(C#N)cc5)c4c3)cc21,n,x,n,x,x,x
SMILES,PrPC surface inh,Y pestis TopoI,CCHF vOTU inh,BJeLR viability,PfHsp40 rescue,PrP 5UTR inh
O=C(CSc1nnc(-c2ccccc2)n1-c1ccccc1)NN=C/C=C\c1ccccc1[N+](=O)[O-],n,x,n,x,x,x
O=C(NCc1ccccc1)[C@H]1CCCN1C(=O)[C@H]1CCCN1C(=O)c1ccccc1C(F)(F)F,n,x,n,x,x,x
CCOC(=O)C1=Nc2cccc3c(O)ccc1c23,n,x,n,x,x,x
O=C1NC(=S)N(C2CC2)C(=O)/C1=C/c1ccc2c(c1)CCN2CCCCl,n,n,n,n,63,n
COC(OC)c1ccnc(-c2ccc(OC(=O)c3ccccc3)cc2)n1,n,n,n,n,n,n
O=C(Oc1c(Cl)cc(Cl)c2cccnc12)c1cccs1,n,n,n,n,341,n
COc1ccc(C(=O)NC(=S)NNC(=O)c2ccc(O)cc2)cc1[N+](=O)[O-],n,n,n,n,51.8,n
CCC[C@H](/C=C/C(=O)OC(C)(C)C)Sc1ccc(N)cc1,n,x,n,x,x,x
O=C(/C=C/c1ccc(-c2ccccc2)cc1)NC1=NCCS1,n,x,x,x,x,x

# Bioassay records (PubChem BioAssay)
